Assay [1] in a line: qHTS assay to test for compound auto fluorescence at 535 nm (green) in HEK293 cells (AID 720680).
Assay [2] is described as follows: qHTS assay to test for compound auto fluorescence at 460 nm (blue) in HEK293 cell free culture (AID 720681). An outline of the steps: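 Compounds were added to cell-free DMEM with 10% FBS and fluorescence read directly. The blue channel used 405 nm excitation and 460 nm emission, with triamterene as the reference fluorophore.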
Background: In qHTS, concentration-response curves come from the screen itself.

A short description of assay [3]: qHTS assay to test for compound auto fluorescence at 535 nm (green) in HEK293 cell free culture (AID 720682). An outline of the steps:
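No cells present: wells hold DMEM supplemented with 10% FBS, into which compound or vehicle is pinned. Green emission is then recorded (485 nm excitation, 535 nm emission) and scaled to fluorescein.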

Assay [4] in a line: qHTS assay to test for compound auto fluorescence at 590 nm (red) in HEK293 cell free culture (AID 720683). The method in brief: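 Cell-free wells of DMEM with 10% FBS received compound, and intrinsic fluorescence was read at excitation/emission 540/590 nm. Values expressed as equivalence to Rose Bengal sodium.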
The nature of assay [5]: qHTS assay to test for compound auto fluorescence at 590 nm (red) in HepG2 cell free culture (AID 720684). An outline of the steps: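 Auto fluorescence equivalency versus Rose Bengal sodium, red channel Ex/Em 540/590 nm; compounds in cell-free MEM/10% FBS; DMSO vehicle control.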
Assay [6] in a line: qHTS assay to test for compound auto fluorescence at 460 nm (blue) in HepG2 cell free culture (AID 720685). An outline of the steps:
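Cell-free plates of MEM plus 10% FBS received 23 nL compound or DMSO vehicle; blue-channel (405/460 nm) intensity scored against triamterene as reference fluorophore.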

Assay [7] can be described thus: qHTS assay to test for compound auto fluorescence at 535 nm (green) in HepG2 cell free culture (AID 720686).
The nature of assay [8]: qHTS assay to test for compound auto fluorescence at 460 nm (blue) in HepG2 cells (AID 720687). The method in brief: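 HepG2 cells in MEM with 10% FBS, attached overnight at 37 C, were exposed to compound or DMSO for 1 hr at 37 C, 5% CO2. Blue fluorescence was read at 405/460 nm, with triamterene as reference fluorophore.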
Assay [9] has as its target Glucocorticoid receptor (Homo sapiens) (UniProt P04150). Put plainly: qHTS assay to identify small molecule agonists of the glucocorticoid receptor (GR) signaling pathway (AID 720691; active = well fitted activation curve with a large enough effect in the signal ratio in the repeat runs, not every such curve was filed as active; the % refers to the signal ratio). The method in brief: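 Compounds in DMSO, alongside positive controls, were added to GR-bla HeLa reporter cells and incubated 18 h at 37 C; GRE-driven beta-lactamase was detected by fluorescence after 2 h with FRET substrate at room temperature.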

For assay [10] the target is unchanged. The experiment in a line: qHTS assay to identify small molecule antagonists of the glucocorticoid receptor (GR) signaling pathway (AID 720692; active = well fitted inhibition curve with a large enough effect in the signal ratio in the repeat runs, not every such curve was filed as active; the % refers to the signal ratio; note: potency is the fitted concentration of half-maximal effect). An outline of the steps: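 In a 1536-well cell format, compounds were added 4 h after seeding GR-bla HeLa cells, together with dexamethasone at 5 nM final; reporter activity was measured by FRET-substrate fluorescence following 18 h at 37 C.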

Assay [11] in a line: qHTS assay to identify small molecule antagonists of the glucocorticoid receptor (GR) signaling pathway - cell viability counter screen (AID 720693). Note: nearly all actives have a fitted effect of over 55% in size. Note: potency is the fitted concentration of half-maximal effect.
The nature of assay [12]: qHTS assay for identifying genotoxic compounds that show differential cytotoxicity against isogenic chicken DT40 cell lines with known DNA damage response pathways - Rev3 mutant cell line (AID 743014). Note: nearly all actives have a fitted effect of over 55% in size. Note: potency is the fitted concentration of half-maximal effect.
Assay [13] in a line: qHTS assay for identifying genotoxic compounds that show differential cytotoxicity against isogenic chicken DT40 cell lines with known DNA damage response pathways - Rad54/Ku70 mutant cell line (AID 743015). Note: nearly all actives have a fitted effect of over 60% in size. Note: potency is the fitted concentration of half-maximal effect.
Assay [14] in a line: qHTS assay to identify small molecule antagonists of the androgen receptor (AR) signaling pathway - cell viability counter screen (AID 743033; note: nearly all actives have a fitted effect of over 45% in size; note: potency is the fitted concentration of half-maximal effect).
Assay [15] can be described thus: qHTS assay to identify small molecule antagonists of the androgen receptor (AR) signaling pathway using the MDA cell line - cell viability counter screen (AID 743041; note: nearly all actives have a fitted effect of over 45% in size; note: potency is the fitted concentration of half-maximal effect). An outline of the steps:
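Compound exposure lasted 16 h at 37C in MDA-kb2 AR-luc cells stimulated with R1881. Protease-based CellTiter-Fluor reagent was applied for the final 30 min and fluorescence measured.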

Assay [16] deals with Androgen receptor (Homo sapiens) (UniProt P10275). Put plainly: qHTS assay to identify small molecule antagonists of the androgen receptor (AR) signaling pathway (AID 743035; active = well fitted inhibition curve with a large enough effect in the signal ratio in the repeat runs, not every such curve was filed as active; the % refers to the signal ratio). An outline of the steps: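 Reporter HEK293 cells were exposed to compounds and R1881 overnight (16 h, 37C); beta-lactamase activity was then quantified by FRET fluorescence.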
Chain of Androgen receptor (Homo sapiens) (P10275 whole entry, looked up): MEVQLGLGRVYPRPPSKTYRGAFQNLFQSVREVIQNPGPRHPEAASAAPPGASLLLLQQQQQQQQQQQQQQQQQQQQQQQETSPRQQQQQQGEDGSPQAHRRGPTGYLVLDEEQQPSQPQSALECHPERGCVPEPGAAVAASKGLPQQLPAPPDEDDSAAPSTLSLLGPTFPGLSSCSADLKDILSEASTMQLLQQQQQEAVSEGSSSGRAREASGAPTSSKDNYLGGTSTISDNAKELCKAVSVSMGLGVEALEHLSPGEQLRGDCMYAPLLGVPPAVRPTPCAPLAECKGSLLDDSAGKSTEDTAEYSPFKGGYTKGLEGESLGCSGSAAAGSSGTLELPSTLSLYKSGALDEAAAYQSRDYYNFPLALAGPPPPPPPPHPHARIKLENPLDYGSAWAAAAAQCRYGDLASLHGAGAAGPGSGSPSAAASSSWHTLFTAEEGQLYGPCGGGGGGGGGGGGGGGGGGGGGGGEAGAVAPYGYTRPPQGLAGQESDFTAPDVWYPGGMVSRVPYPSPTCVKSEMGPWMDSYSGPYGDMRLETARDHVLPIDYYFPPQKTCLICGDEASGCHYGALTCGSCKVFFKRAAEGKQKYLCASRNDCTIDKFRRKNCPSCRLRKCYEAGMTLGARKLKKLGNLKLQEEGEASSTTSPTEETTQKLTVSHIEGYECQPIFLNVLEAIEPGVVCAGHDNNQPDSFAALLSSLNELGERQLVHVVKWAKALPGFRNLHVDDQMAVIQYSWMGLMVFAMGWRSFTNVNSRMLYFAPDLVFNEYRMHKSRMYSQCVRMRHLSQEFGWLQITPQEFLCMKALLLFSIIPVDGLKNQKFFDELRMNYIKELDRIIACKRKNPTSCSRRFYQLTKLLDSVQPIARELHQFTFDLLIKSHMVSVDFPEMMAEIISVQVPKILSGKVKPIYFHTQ
For assay [17] the target is unchanged. Put plainly: qHTS assay to identify small molecule agonists of the androgen receptor (AR) signaling pathway (AID 743036; active = well fitted activation curve with a large enough effect in the signal ratio in the repeat runs, with a control signal flat, not every such curve was filed as active; the % refers to the signal ratio). An outline of the steps: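 Quantitative HTS of the Tox21 10K library in HEK293 cells bearing a stably integrated UAS-controlled beta-lactamase reporter. Compound exposure lasted 16 h at 37C. Reporter activity was detected by FRET substrate fluorescence after 2 h at room temperature.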

Assay [18] shares this target. Put plainly: qHTS assay to identify small molecule agonists of the androgen receptor (AR) signaling pathway using the MDA cell line (AID 743040; note: nearly all actives have a fitted effect of over 20% in size). The method in brief: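 Testing was done with the MDA-kb2 AR-luc line, a human breast carcinoma stably transfected with MMTV-luciferase containing AR and GR response elements. Cells were exposed 16 h at 37C before ONE-Glo luminescence detection.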

Assay [19] has the same target. The experiment in a line: qHTS assay to identify small molecule antagonists of the androgen receptor (AR) signaling pathway using the MDA cell line (AID 743042; note: nearly all actives have a fitted effect of over 55% in size). The method in brief: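 MDA-kb2 breast carcinoma cells carrying MMTV-luciferase (AR/GR responsive) were co-treated with compounds and the agonist R1881 for 16 h at 37C. Inhibition read as ONE-Glo luminescence; CellTiter-Fluor fluorescence measured in parallel for cytotoxicity.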

Assay [20] in a line: qHTS assay for identifying genotoxic compounds that show differential cytotoxicity against isogenic chicken DT40 cell lines with known DNA damage response pathways - wild type cell line (AID 743012). Note: nearly all actives have a fitted effect of over 60% in size. The method in brief: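 Viability of DNA repair-proficient chicken DT40 cells was assessed by CellTiter-Glo luminescence following 40 h compound exposure at 37 C/5% CO2.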

Values joined by “and” are separate entries in the source; they are usually repeats but may differ in a detail not shown here. Equal entries are not always repeated. Inconclusive results are not listed. Some compounds were tested as several samples or in several runs, with calls that do not always agree. Active and inactive are the calls of the source. Unless noted, calls come from the whole dose curve; as a rule, active = well fitted curve in the direction sought with a large enough effect in the repeat runs; inconclusive = weak or mixed curves; inactive = no such curve, though single readings can be large; an effect the other way counts as inactive or inconclusive.

Chain of Glucocorticoid receptor (Homo sapiens) (P04150 whole entry, looked up): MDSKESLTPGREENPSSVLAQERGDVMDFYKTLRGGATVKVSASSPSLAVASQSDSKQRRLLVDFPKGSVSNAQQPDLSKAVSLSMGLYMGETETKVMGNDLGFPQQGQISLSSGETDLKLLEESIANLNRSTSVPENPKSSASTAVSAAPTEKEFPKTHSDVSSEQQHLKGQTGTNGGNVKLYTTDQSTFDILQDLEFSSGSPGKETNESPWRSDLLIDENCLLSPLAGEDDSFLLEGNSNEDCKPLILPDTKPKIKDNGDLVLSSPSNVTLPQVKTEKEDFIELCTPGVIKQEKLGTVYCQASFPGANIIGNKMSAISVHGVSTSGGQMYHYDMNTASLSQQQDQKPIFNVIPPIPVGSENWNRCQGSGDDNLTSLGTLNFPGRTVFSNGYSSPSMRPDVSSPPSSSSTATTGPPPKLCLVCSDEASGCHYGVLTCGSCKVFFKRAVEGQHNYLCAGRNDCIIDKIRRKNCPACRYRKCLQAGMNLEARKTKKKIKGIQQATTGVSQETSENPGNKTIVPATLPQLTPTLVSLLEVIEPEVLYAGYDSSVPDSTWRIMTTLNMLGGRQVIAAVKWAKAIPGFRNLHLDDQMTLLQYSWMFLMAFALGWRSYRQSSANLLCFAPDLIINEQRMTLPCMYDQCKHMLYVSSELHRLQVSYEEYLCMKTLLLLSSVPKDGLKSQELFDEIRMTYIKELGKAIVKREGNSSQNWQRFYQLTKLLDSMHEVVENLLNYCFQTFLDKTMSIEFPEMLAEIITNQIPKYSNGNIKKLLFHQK

Turning to `CCCCCCCCCCCCn1cc[n+](C)c1`, the outcome in [1], in [2], in [3], in [4], in [5] and in assay [6] was inactive. For the same compound, the compound was classed as inactive in [7], in [8] and in assay [9]. Further, the Potency entry in [10] is “inactive”.

With `O=c1nc(O)n(Cl)c(=O)n1Cl`, the outcome in [1], in assay [2], in assay [3], in assay [4], in [5] and in assay [6] was inactive. Besides, the call in assay [7], in assay [8] and in assay [9] was inactive. The Potency result in [10], in assay [11], in assay [12], in assay [13], in assay [14] and in assay [15] was “inactive” in each case.

Take `CCCCCCCCCCCCCCCCn1cc[n+](C)c1`: the outcome in assay [1], in assay [2], in assay [3], in assay [4], in [5] and in assay [6] was inactive. Also, the result in [7], in assay [8] and in assay [9] was inactive. Moreover, the Potency entry in [10] is “inactive”.

In the case of `Nc1ccc(Cl)cc1`, the outcome in [1], in [2], in assay [3], in assay [4], in assay [5] and in assay [6] was inactive. Besides, the compound was classed as inactive in [7], in assay [8] and in assay [9]. In addition, the Potency entry in [10], in assay [11], in [12], in assay [13], in assay [14] and in [15] was “inactive” each time.

With `CCCCCCCCCCCCOS(=O)(=O)O`, the compound was called inactive in [1], in assay [2], in [3], in [4], in [5] and in [6]. Moreover, the call in assay [7], in assay [8] and in [9] was inactive. Also, the Potency result in [10], in assay [11], in [12], in assay [13], in assay [14] and in assay [15] was “inactive” each time.

Turning to `Cc1cc(Cl)ccc1OCC(=O)O`, the compound was classed as inactive in assay [1], in [2], in assay [3], in assay [4], in assay [5] and in assay [6]. The compound was called inactive in [7], in assay [8], in [9], in assay [16], in [17] and in assay [18]. For the same compound, the Potency result in [10], in assay [11], in assay [12], in assay [13], in [14] and in assay [15] was “inactive” throughout. Besides, in [19], the Potency entry is “inactive”.

Consider `COc1ccc(N)cc1`, for which the result in assay [1], in [2], in [3], in [4], in assay [5] and in [6] was inactive. Further, the result in [7], in assay [8] and in assay [9] was inactive. Further, the Potency entry in assay [10], in [11], in assay [20], in assay [14] and in [15] was “inactive” in each case. Besides, the Potency in [12] was 60.6 µM (active) and 45.4 µM (active); in [13] it was 53.5 µM (active) and 60.6 µM (active) and inactive.

In the case of `CC[N+](CC)(CC)CC`, the compound was classed as inactive in assay [1], in assay [2], in assay [3], in assay [4], in assay [5] and in assay [6]. The compound was called inactive in assay [7], in assay [8] and in assay [9]. Also, the Potency entry in assay [10], in assay [11], in [12], in assay [13], in assay [14] and in assay [15] was “inactive” in each case.

Turning to `N#CS`, the compound was classed as inactive in assay [1], in [2], in assay [3], in [4], in assay [5] and in [6]. Moreover, the compound was classed as inactive in assay [7], in assay [8] and in assay [9]. Also, the Potency result in assay [10], in [11], in assay [12], in assay [13], in assay [14] and in assay [15] was “inactive” throughout.

Consider `C[N+](C)(C)Cc1ccccc1`, for which the compound was classed as inactive in [1], in assay [2], in assay [3], in assay [4], in [5] and in assay [6]. The result in assay [7], in assay [8] and in assay [9] was inactive. Further, the Potency entry in [10], in assay [11], in assay [12], in assay [13], in assay [14] and in [15] was “inactive” throughout.

For `CCCCCCCCCCn1cc[n+](C)c1`, the compound was classed as inactive in assay [1], in assay [2], in [3], in assay [4], in assay [5] and in assay [6]. The outcome in [7], in [8] and in assay [9] was inactive. Further, the Potency in assay [10] was 15.6 µM (active) and 39.1 µM (active); in [11], 49.5 µM (active) and 40 µM (active) and 48.9 µM (active); in [14], 2.48 µM (active); in assay [15], 872 nM (active) and 559 nM (active) and 193 nM (active).

On to `Cc1cc(Cl)ccc1N`, for which the compound was called inactive in assay [1], in [2], in [3], in assay [4], in [5] and in [6]. In addition, the call in assay [7], in assay [8] and in [9] was inactive. Moreover, the Potency result in assay [10], in [11], in assay [12], in assay [13], in [14] and in assay [15] was “inactive” in each case.

`O=P1(N(CCCl)CCCl)NCCCO1` (stereo not drawn): the outcome in assay [1], in assay [2], in assay [3], in assay [4], in [5] and in [6] was inactive. For the same compound, the result in assay [7], in assay [8] and in assay [9] was inactive. In addition, the Potency entry in [10], in [11], in assay [12], in [13], in assay [14] and in assay [15] was “inactive” in each case.

`O=c1[nH]c(=O)n(Cl)c(=O)n1Cl`: the call in assay [1], in assay [2], in [3], in assay [4], in [5] and in assay [6] was inactive. The compound was called inactive in assay [7], in assay [8] and in [9]. Moreover, the Potency result in assay [10], in [11], in [12], in [13], in assay [14] and in [15] was “inactive” each time.

Turning to `O=C(O)CCl`, the outcome in assay [1], in assay [2], in assay [3], in [4], in [5] and in assay [6] was inactive. Besides, the outcome in assay [7], in assay [8] and in assay [9] was inactive. For the same compound, the Potency result in assay [10], in assay [11], in assay [12], in [13], in assay [14] and in [15] was “inactive” each time.
